Rows were chosen to be rich in hits. Some 6.6% of all compounds tested hit in one or more screens of this group.
BoNT-F LC inh: inhibitors of Botulinum neurotoxin F light chain protease. 360,000 tested, 0.22% active. Multiplex microsphere protease cleavage assay, flow cytometry. inhibition, % at 10 µM; in the data active = inhibition above about 35%, passing the limit was not always enough; inconclusive = no clear call, values can overlap the other calls
BoNT A protease: BoNT A light chain protease inhibition; multiplex microsphere protease substrate cleavage, flow cytometry; inhibition, % at 10 µM; 360,000 tested, 0.17% active; AID 588499
Anthrax LF prot: inhibitors of Bacillus anthracis lethal factor protease; P15917; multiplex microsphere protease cleavage assay, LF; inhibition, % at 10 µM; 360,000 tested, 0.12% active
Bead autofluor: flagged as autofluorescent in microsphere protease counterscreen; fluorescence intensity (test concentration not listed); AID 624483; 360,000 tested, 3.1% active; compound autofluorescence counterscreen, microsphere flow cytometry; hits give high values; in the data active = fluorescence intensity above about 16000; inconclusive = no clear call, values can overlap the other calls
GDH-TPI counter: counter-screen for M. tuberculosis FBA inhibitors: GDH-TPI coupled enzymes; inhibition, % at 4.8 µM; GDH-TPI coupled enzyme counterscreen, NADH absorbance; 360,000 tested, 1.2% active; in the data active = inhibition above about 30%
Mtb FBA inh: Mtb fructose-bisphosphate aldolase inhibition. P9WQA3. purified M. tuberculosis FBA, fluorescence read-out. inhibition, % at 1 µM. 360,000 tested, 2.3% active. AID 588726; in the data active = inhibition above about 27%
Target sequence (P9WQA3 whole entry, looked up): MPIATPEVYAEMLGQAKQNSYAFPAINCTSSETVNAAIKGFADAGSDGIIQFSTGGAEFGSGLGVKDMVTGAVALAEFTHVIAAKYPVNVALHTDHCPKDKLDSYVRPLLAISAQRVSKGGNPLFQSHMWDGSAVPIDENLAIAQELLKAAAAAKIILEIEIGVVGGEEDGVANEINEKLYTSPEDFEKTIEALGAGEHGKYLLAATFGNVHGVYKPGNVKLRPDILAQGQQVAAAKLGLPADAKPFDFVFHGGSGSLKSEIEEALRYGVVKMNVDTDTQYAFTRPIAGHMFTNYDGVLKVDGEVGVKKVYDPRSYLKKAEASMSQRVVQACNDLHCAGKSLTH
Numbers stand for hits; – = inactive; ? = inconclusive; · = no result given; + = active, no number; ! = a repeat was not active. Rule as the data show it, unless noted: active = inhibition above about 30%; inconclusive = no clear call, values can overlap the other calls; inactive = below that.

SMILES	BoNT-F LC inh	BoNT A protease	Anthrax LF prot	Bead autofluor	GDH-TPI counter	Mtb FBA inh
O=C(CSc1ncnc2c1oc1ccccc12)Nc1cccc(Cl)c1	–	–	–	21833	–	–
O=C(CSc1nnc(NC(=O)C2CCC2)s1)Nc1ccccc1F	–	–	–	–	–	–
COc1ccc(C)cc1-n1nnnc1SC/C(O)=C(\C#N)c1nc2ccccc2[nH]1	–	–	–	21719	36	–
O=C(CSc1ncn[nH]1)N(C1CCCCC1)C1CCCCC1	–	–	–	20145	–	–
COCc1cc(=O)[nH]c(SCC(=O)Nc2ccccc2)n1	–	?	–	22752	–	–
Cc1ccc(C)n1-c1ccc(N2CCOCC2)cc1	–	–	–	–	–	–
COC(=O)C1=CN(C(C)C)C=C(C(=O)OC)C1c1cccc(OC)c1	–	–	–	–	–	+
O=C1CNC(=O)N1CC(=O)N1CCCc2ccccc21	–	?	–	20063	–	–
CCCCNC(=O)COC(=O)c1ccc(NS(=O)(=O)c2ccc3c(c2)OCCO3)cc1	–	–	–	21536	–	–
CN1CCn2c1nc(N1CCCCC1)nc2=O	–	–	–	21803	–	–
CC(=O)Nc1cc(-c2cccc(C(=O)NCCN(C)C)c2)cn2c(-c3cccc(C(F)(F)F)c3)cnc12	–	–	–	–	–	–
COc1ccccc1C=NN=Cc1ccccc1OC	–	–	–	–	31	–
CC(=O)Nc1cnc(-c2cc(C)c(O)c(C)c2)cn1	–	–	–	–	32	–
CC(C)N1CCC(N2CCN(Cc3cc(F)ccc3-n3cccn3)CC2CCO)CC1 (stereo unspecified)	–	–	–	–	–	–
COc1cccc(-c2cccc3c2NC(=O)C3(C)Cc2cccc(F)c2)c1 (stereo unspecified)	–	–	–	–	–	–
Cc1ccsc1/C=N/Nc1nc2ccccc2[nH]1	–	–	–	–	31.9	–
Cc1ccc(-c2ccc(=O)n(CC(=O)Nc3cccc(C(=O)N4CCN(C)CC4)c3)n2)cc1	–	?	–	19402	–	–
CCOC(=O)Cc1csc(NC(=O)c2ccc(C)c(S(=O)(=O)N3CCOCC3)c2)n1	–	–	–	–	–	–
COc1cc(NC(=O)c2ccc([N+](=O)[O-])cc2)ccc1NC(=O)C(C)C	–	–	–	–	–	–
CCn1c(SCc2nc3ccccc3[nH]2)nnc1-c1cccs1	–	?	–	21099	–	–
CCN(C(=O)CSc1nnc(-c2ccc(OC)cc2)n1C(C)C)C1CCS(=O)(=O)C1 (stereo unspecified)	–	–	–	–	–	–
Cc1ccc(-c2csc3ncnc(SCC(=O)Nc4nnc(C)s4)c23)cc1	–	?	–	21425	–	–
CCC(=O)Nc1nnc(Cc2ccccc2)s1	–	–	–	–	–	–
CC(=O)Nc1ccc(-n2cc(-c3ccccc3)[nH]c2=S)cc1	–	–	–	–	–	–
COc1ccc(CCCc2nc3ccccc3[nH]2)cc1	–	–	–	–	–	–
SMILES	BoNT-F LC inh	BoNT A protease	Anthrax LF prot	Bead autofluor	GDH-TPI counter	Mtb FBA inh
Cc1ccc(S(=O)(=O)Nc2cccc(C(=O)NCC(C)(C)N3CCOCC3)c2)cc1F	–	–	–	–	–	–
CCOC(=O)c1[nH]c(C)c(C(=O)Nc2ccc(C)c(Cl)c2)c1C	–	–	–	21453	–	–
COc1ccc(C2CC(=O)C3=C(C2)Nc2ccccc2N(C(=O)CCC(=O)O)C3c2ccc(F)cc2)cc1 (stereo unspecified)	–	–	–	–	50	–
CC(=O)c1cccc(-c2ccnc3c2CC(C(=O)NCC2CCOCC2)O3)c1 (stereo unspecified)	–	–	–	–	–	–
C=CCn1c(CSc2nc3ccccc3s2)nnc1SCC(=O)NCc1ccccc1	–	–	–	–	–	–
COc1ccccc1CNC(=O)COC(=O)c1cccc(-n2cnnn2)c1	–	–	–	–	–	–
CCCCNC(=O)c1c(N)n(CCCOC)c2nc3ccccc3nc12	–	–	–	21009	–	115.2
O=C(CN1CCN(c2ccccn2)CC1)N1c2ccccc2CCc2ccccc21	–	–	–	20825	–	–
O=S(=O)(c1cnc(Cl)c(Br)c1)N1CCN(c2ncccn2)CC1	–	–	–	–	–	–
Cc1ccc(-c2nc(CS(=O)CC(=O)N3CCC4(CC3)OCCO4)c(C)o2)cc1 (stereo unspecified)	–	–	–	21619	–	–
Nn1c(SCC(=O)N2CCOCC2)nnc1-c1ccc(Cl)cc1Cl	–	–	–	–	–	–
Cc1cc(OC(=O)c2cccs2)c2c3c(c(=O)oc2c1)CCCC3	–	–	–	–	–	–
CC(C)c1ccc(C(=O)CSc2n[nH]c(-c3ccncc3)n2)cc1	–	–	–	–	–	–
C/C(=N\Nc1nc2ccccc2[nH]1)c1ccc2c(c1)OCO2	–	–	–	–	31.1	–
CCCCn1ccnc1C(=O)c1cccc(S(=O)(=O)N2CC(C)CC(C)C2)c1 (stereo unspecified)	–	–	–	16271	–	–
CC1CCN(C(=O)COC(=O)C2CCN(S(=O)(=O)c3ccc4c(c3)OCCO4)CC2)CC1	–	–	–	–	–	–
Cc1cc(NCCCOC(C)C)n2c(nc3ccccc32)c1C#N	–	–	–	–	–	189.9
COC(=O)C1=C(N)c2c(F)cccc2C1(C#N)c1ccc(F)cc1 (stereo unspecified)	–	–	–	–	–	–
COc1ccc(-n2c(SC)nc3sc4c(c3c2=O)CCN(C)C4)cc1	–	–	–	–	–	–
COc1ccc(NC(=O)C2CCN(S(=O)(=O)c3ccc(Cl)c(C(F)(F)F)c3)CC2)cn1	–	–	–	–	–	–
Cc1ccc(C(=O)COc2nc(C)cc(C)c2C#N)cc1	–	–	–	22443	–	–
COC(=O)C1=C(C)NC2=C(C(=O)CC(C)(C)C2)C1c1cccc(C)n1 (stereo unspecified)	–	–	–	23176	–	–
CCN(CC)CCCN=Cc1c(O)n(CCc2ccc(OC)c(OC)c2)c(=O)[nH]c1=O	–	?	–	21750	–	–
Cn1nnnc1SCCNCc1ccccc1F	–	–	–	22828	–	–
Cc1ccc(CC(CC(=O)O)C(=O)NCC23CC4CC(CC(C4)C2)C3)cc1 (stereo unspecified)	–	–	–	–	–	–
SMILES	BoNT-F LC inh	BoNT A protease	Anthrax LF prot	Bead autofluor	GDH-TPI counter	Mtb FBA inh
C=CCn1c(-c2ccc(OC)cc2)nc2ccccc21	–	–	–	–	–	–
CC(C)N(Cc1cn[nH]c1-c1ccc(-c2ccccc2)cc1)Cc1nccn1C	–	–	–	–	–	–
Cc1nn(Cc2ccccc2)c(Cl)c1C(=O)OCC(=O)NC(=O)NC12CC3CC(CC(C3)C1)C2	–	–	–	–	–	–
O=C(c1ccc2c(c1)OCO2)N(Cc1ccco1)C1(C(=O)NC2CCCCC2)CCCCC1	–	–	–	–	–	–
Cc1ccc(CN(C(=O)c2csnn2)C(C(=O)NC2CCCC2)c2ccccn2)cc1 (stereo unspecified)	–	–	–	–	–	–
CCCCn1c(SCC(N)=O)nnc1-c1ccco1	–	–	–	22326	–	–
CCOC(=O)N1CCC(N2C(=O)c3ccccc3C2Nc2ccc(S(=O)(=O)N(CC)CC)cc2)CC1 (stereo unspecified)	–	–	–	–	–	–
CCOC(=O)CCP(=O)(O)C(C)(O)c1ccccc1 (stereo unspecified)	–	–	–	18987	–	–
COc1ccccc1Oc1ccccc1C(=O)O	–	–	–	16152	–	–
